We go through ten molecules from ChEMBL document CHEMBL3988442, “University of Dundee, Small-Polar-MMV Screening Library” (2021).

For some assays here: Measured potencies and affinities stand elsewhere.

What all share (design): scale not given: direction of the effect not stated beside the values
The target of test [1] is Protein translocase subunit SecA (Escherichia coli (strain K12)) (UniProt P10408). Kind of test: Assay to Identify E. coli SecA ATPase Inhibitors. Format: functional. The note with it: 30 µM.
Chain of Protein translocase subunit SecA (Escherichia coli (strain K12)) (P10408 whole entry): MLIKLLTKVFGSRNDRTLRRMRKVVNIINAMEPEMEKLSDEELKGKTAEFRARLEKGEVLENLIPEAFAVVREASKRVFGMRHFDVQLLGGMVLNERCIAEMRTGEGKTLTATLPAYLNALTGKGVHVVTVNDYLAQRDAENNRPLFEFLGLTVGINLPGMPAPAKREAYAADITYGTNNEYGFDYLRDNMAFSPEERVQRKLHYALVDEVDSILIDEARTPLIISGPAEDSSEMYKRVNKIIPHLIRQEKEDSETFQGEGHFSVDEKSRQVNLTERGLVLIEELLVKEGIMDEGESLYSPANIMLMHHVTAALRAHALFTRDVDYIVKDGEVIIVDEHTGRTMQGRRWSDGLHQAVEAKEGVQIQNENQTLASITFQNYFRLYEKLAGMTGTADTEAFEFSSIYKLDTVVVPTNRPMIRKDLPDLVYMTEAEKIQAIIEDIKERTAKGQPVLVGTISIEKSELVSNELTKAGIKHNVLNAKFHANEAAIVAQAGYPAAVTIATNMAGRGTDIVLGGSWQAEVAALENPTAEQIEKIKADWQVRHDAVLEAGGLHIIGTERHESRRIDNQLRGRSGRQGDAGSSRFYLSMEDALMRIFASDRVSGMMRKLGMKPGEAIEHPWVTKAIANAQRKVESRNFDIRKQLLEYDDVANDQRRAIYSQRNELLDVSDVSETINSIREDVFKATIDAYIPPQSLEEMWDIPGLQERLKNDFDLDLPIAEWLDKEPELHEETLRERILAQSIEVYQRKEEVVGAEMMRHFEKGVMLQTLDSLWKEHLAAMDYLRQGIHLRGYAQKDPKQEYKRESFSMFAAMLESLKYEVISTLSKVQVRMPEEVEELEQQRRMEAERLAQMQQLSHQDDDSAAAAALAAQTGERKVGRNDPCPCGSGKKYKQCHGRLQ
Test [2] addresses T1, Ubiquitin-activating enzyme e1, putative (Leishmania donovani (strain BPK282A1)) (UniProt E9BSI1).
T1 sequence (whole entry): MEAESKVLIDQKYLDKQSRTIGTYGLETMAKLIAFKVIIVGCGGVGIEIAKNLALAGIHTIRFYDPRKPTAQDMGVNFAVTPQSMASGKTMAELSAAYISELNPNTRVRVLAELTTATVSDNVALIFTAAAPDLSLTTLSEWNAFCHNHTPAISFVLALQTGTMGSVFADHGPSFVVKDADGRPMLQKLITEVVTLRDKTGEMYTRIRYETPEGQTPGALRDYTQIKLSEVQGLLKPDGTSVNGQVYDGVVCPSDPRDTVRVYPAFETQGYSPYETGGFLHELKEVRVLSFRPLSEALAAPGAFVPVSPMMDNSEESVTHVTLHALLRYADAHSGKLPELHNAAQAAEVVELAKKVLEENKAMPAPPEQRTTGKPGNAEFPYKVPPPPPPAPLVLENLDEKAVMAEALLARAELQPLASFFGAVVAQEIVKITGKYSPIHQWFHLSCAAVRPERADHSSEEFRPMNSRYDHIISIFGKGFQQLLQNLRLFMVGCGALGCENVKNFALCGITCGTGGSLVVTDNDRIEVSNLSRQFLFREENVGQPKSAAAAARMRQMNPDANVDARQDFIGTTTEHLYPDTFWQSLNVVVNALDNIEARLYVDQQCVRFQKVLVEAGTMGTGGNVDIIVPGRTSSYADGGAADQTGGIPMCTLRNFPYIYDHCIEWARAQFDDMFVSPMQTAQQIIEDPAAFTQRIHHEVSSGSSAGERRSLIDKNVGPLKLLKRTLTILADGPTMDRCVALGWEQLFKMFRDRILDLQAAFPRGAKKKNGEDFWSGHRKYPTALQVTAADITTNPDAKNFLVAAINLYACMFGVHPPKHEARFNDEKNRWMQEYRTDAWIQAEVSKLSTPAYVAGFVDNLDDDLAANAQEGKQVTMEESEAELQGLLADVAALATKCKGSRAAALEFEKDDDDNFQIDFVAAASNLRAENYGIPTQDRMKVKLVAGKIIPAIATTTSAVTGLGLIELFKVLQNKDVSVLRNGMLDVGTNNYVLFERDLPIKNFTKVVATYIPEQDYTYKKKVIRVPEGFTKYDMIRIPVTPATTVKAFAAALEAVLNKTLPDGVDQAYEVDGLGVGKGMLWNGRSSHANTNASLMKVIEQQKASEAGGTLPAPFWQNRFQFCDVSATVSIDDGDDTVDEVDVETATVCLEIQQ
The test can be described thus: Leishmania donovani Ubiquitin Activating Enzyme (LdE1). Type of test: functional. As to conditions: 30 µM.

Test [3] addresses AMP-activated protein kinase, AMPK (Homo sapiens) (UniProt P54646+O43741+P54619+Q9UGJ0+Q9Y478+Q13131+Q9UGI9). Kind of test: AMP-dependent Kinase enzyme assay. An in vitro enzyme assay that detects ADP turnover that is directly proportional to AMPK activity. This uses naive AMPK that is activated during the assay with MK-8722. Format: functional. The note with it: 30 µM.
For test [4], the target named is Sialic acid-binding Ig-like lectin 9 (Homo sapiens) (UniProt Q9Y336). Kind of test: Hs-Siglec9 ALPHAscreen SOP 20170721. The note with it: 10 µM.
Chain of Sialic acid-binding Ig-like lectin 9 (Homo sapiens) (Q9Y336 whole entry): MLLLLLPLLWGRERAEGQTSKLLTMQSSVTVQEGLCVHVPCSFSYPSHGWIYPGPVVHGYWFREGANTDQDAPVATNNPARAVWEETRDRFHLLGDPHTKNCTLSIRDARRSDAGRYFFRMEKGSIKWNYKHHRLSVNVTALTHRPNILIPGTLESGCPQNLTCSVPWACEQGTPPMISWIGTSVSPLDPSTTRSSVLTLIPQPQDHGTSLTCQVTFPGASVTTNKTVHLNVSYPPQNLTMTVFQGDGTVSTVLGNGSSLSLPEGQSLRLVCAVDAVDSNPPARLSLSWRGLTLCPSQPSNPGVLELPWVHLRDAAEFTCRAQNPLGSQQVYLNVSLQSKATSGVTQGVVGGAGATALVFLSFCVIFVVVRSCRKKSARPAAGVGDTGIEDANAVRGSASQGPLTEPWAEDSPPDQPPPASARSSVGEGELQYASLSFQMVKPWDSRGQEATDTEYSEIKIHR
The subject of a further test is Trypanosoma cruzi. Kind of test: Trypanosoma cruzi phosphomannomutase and mannose-1-phosphate guanylyltransferase assay. Type of test: functional. The note with it: 10 µM.
The target in test [5] is T2, Arginase-2, mitochondrial (Homo sapiens) (UniProt P78540).
T2 sequence (whole entry): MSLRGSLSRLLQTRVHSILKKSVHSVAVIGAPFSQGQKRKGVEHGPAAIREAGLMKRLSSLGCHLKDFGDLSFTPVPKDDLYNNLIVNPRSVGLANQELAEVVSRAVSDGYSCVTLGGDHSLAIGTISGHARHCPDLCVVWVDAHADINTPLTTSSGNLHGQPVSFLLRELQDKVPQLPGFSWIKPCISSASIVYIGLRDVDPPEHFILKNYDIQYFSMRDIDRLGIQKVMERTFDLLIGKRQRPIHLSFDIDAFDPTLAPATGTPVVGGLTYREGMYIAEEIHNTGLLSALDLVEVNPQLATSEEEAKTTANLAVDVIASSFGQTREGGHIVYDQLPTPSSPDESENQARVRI
Kind of test: in vitro enzyme assay to detect the production of urea directly proportional to the activity of Arginase II. Further: in the data most compounds retested in dose-response had high values. Format: functional. The note with it: 33.3 µM.

Test [6] has as its target T3, Proteasome subunit beta (Trypanosoma cruzi) (UniProt O96673).
T3 sequence (whole entry): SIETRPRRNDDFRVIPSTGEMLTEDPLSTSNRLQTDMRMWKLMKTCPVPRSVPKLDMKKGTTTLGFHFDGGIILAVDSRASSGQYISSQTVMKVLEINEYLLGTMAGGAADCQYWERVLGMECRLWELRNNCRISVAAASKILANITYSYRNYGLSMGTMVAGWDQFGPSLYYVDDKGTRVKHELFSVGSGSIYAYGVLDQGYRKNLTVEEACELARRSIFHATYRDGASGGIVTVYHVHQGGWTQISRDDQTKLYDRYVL
The test can be described thus: Trypanosoma cruzi proteasome chymotrypsin-like activity (TcProtChymo) assay. Further: in the data most compounds retested in dose-response had high values. Format: functional. As to conditions: 9.37 µM.

For another test, the species on record is Homo sapiens. Kind of test: To identify inhibition of the IFN signalling (Jak-Stat) pathway via expression of an eGFP reporter gene under the control of an IFN-stimulated response element (ISRE) containing MxA promoter. Type of test: functional. The note with it: 30 µM.
In test [7] the target is T4, Tyrosyl-tRNA synthetase, putative (Trypanosoma cruzi (strain CL Brener)) (UniProt Q4DSP6).
T4 sequence (whole entry): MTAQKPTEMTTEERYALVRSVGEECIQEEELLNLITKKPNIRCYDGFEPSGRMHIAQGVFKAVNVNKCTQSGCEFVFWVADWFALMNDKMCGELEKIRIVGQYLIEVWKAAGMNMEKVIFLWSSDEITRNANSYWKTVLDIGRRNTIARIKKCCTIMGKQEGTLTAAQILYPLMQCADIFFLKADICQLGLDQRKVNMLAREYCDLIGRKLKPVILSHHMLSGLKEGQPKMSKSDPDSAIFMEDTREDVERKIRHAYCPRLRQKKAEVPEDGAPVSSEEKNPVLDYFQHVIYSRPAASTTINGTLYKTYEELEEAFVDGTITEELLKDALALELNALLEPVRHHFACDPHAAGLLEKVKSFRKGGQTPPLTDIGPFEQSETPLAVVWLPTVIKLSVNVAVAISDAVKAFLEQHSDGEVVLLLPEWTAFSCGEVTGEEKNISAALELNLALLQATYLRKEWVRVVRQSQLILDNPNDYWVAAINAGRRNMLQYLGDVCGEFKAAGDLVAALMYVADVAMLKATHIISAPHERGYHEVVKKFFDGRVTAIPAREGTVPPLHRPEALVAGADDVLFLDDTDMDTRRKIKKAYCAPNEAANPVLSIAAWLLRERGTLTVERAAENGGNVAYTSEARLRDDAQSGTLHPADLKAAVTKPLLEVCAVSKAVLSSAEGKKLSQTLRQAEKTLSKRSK
Kind of test: Trypanosoma cruzi tyrosyl tRNA synthetase (TcYRS) _High Tyrosine SOP. Further: in the data most compounds retested in dose-response had high values. Format: functional. The note with it: 30 µM.

The target in test [8] is T4, Tyrosyl-tRNA synthetase, putative (Trypanosoma cruzi (strain CL Brener)). The test can be described thus: Trypanosoma cruzi tyrosyl tRNA synthetase (TcYRS) SOP. Format: functional. The note with it: 30 µM.
Test [9] addresses Chromo domain-containing protein 1 (Saccharomyces cerevisiae (strain ATCC 204508 / S288c) (Baker's yeast)) (UniProt P32657). The test can be described thus: ScCHD-1 Enzyme Inhibition Assay. Further: in the data most compounds retested in dose-response had high values. Type of test: functional. The note with it: 30 µM.

Chain of Chromo domain-containing protein 1 (Saccharomyces cerevisiae (strain ATCC 204508 / S288c) (Baker's yeast)) (P32657 whole entry, the tested form may be a part): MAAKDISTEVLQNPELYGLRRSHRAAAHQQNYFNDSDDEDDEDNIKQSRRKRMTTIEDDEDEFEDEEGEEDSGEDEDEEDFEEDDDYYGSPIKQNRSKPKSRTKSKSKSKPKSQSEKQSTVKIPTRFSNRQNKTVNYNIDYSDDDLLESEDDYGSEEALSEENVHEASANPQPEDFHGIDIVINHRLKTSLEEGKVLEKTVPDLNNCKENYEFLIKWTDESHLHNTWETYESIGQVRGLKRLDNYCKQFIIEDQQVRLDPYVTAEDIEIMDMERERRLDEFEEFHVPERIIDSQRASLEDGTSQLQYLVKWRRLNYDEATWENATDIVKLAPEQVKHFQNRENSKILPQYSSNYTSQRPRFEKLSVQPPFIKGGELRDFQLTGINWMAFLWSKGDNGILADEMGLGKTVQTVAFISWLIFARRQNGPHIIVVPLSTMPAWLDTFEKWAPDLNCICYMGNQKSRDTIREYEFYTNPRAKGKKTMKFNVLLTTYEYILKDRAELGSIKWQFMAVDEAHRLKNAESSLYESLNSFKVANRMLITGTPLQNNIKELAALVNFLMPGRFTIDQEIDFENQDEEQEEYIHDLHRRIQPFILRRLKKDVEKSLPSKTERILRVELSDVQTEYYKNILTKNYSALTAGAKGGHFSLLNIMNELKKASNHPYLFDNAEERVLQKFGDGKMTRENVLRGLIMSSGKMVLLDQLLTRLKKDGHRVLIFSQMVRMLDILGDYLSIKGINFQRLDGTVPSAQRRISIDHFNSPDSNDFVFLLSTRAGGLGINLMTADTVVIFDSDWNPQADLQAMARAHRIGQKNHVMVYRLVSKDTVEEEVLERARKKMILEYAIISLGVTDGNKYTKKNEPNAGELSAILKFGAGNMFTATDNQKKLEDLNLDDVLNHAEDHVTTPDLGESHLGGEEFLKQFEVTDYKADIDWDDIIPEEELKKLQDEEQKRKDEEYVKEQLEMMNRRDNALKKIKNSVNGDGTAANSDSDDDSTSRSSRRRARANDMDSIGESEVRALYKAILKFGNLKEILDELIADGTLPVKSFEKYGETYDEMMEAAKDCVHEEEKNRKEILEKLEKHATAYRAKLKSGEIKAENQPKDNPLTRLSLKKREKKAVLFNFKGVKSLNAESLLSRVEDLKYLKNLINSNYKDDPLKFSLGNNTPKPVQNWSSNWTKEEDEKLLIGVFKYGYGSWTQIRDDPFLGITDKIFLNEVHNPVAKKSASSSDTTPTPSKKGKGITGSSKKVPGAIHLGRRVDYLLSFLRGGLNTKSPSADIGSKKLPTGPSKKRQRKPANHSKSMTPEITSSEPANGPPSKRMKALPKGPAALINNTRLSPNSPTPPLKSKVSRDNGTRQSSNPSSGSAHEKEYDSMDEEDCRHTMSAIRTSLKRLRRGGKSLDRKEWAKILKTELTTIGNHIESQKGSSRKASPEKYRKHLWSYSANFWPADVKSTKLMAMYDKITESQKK

As to `CCS(=O)(=O)CC(=O)NC(c1ccccc1)C1CCCCC1` (stereo not given), the Percent Effect was -6.35% in [1]; 2.63% in test [2]; 9.57% in test [3]; -0.679% in test [4]; 3.41% with Trypanosoma cruzi; -17.8% in [5]. The Percent Effect is 21.6% in test [6]; -15.8% in the test listed under Homo sapiens; 4.25% in [7]; 7.79% in test [8]; -3.43% in test [9].
For the molecule `c1cnnc(N2CCCC2CNCc2nc3ccccc3o2)c1` (stereo not given), the Percent Effect was -0.208% in test [1]; 2.74% in [2]; -3.71% in test [3]; 10.3% in [4]; 0% in the test on Trypanosoma cruzi; -3.19% in test [5]. Also, the Percent Effect in test [6] is 21%; in the test filed under Homo sapiens it was -2.37%; in [7] it was 15.6%; in [8], 25.9%; in [9] it was -2.93%.
Regarding `CCC(CC)c1cc(C(=O)N2CCCC(n3cncn3)C2)on1` (stereo not given), the Percent Effect was -2.21% in [1]; -1.39% in test [2]; -4.63% in test [3]; 9.13% in [4]; 3.6% with Trypanosoma cruzi; 22.5% in test [5]. The Percent Effect in [6] was 11.9%; in the test listed under Homo sapiens, -8.85%; in test [7], 1.05%; in [8] it was 5.13%; in test [9], 0.586%.
For the molecule `O=C(c1cccc(Cl)c1)N1CC[C@H]2[C@H]1CCN2CC1CCOCC1`, the Percent Effect in [1] was -2.38%; in [2] it was 0%; in test [3] it was 10.3%; in test [4] it was 0.0847%; in the test on Trypanosoma cruzi, 0.197%; in test [5] it was 1.17%. Also, the Percent Effect in test [6] is 9.78%; in the test filed under Homo sapiens, -5.51%; in [7], 4.25%; in [8], 3.85%; in test [9], -5.25%.
For `Cc1ncc(CN2Cc3ccccc3O[C@]3(CC[C@H](CO)CC3)C2)cn1`, the Percent Effect is -1.38% in test [1]; 6.76% in [2]; 8.93% in [3]; 6.44% in [4]; -2.57% in the test with Trypanosoma cruzi; 0.696% in test [5]. Further, the Percent Effect in [6] was 0.78%; in the test listed under Homo sapiens, 8.08%; in test [7], 3.23%; in test [8] it was 9.09%; in [9], -4.96%.
For `O=C(CC1CCCC1)N1CCCC(c2n[nH]c3nccnc23)C1` (stereo not given), the Percent Effect is -2.49% in [1]; 6.76% in test [2]; 20.4% in [3]; 3.58% in test [4]; -2.17% in the test with Trypanosoma cruzi; 7.66% in [5]. Also, the Percent Effect is 11.2% in [6]; 13.3% in the test filed under Homo sapiens; 3.23% in test [7]; 16.9% in test [8]; -9.36% in [9].
Take `CC(=O)N1CCC(Oc2ccc(C#N)cn2)CC1`: the Percent Effect in [1] was -4.01%; in [2], 8.22%; in [3], 1.71%; in test [4], 12.9%; with Trypanosoma cruzi it was 2.94%; in test [5] it was 7.27%. Besides, the Percent Effect in [6] is 4.44%; in the test listed under Homo sapiens it was 11.1%; in test [7], 4.3%; in test [8], 12.5%; in test [9], -5.65%.
For `Cc1ccc([C@]2(O)CC[C@H]3CN(Cc4cccc(Cl)c4Cl)C[C@H]32)nc1`, the Percent Effect in test [1] is -2.93%; in [2], 12.2%; in test [3] it was 12.6%; in test [4] it was -9.17%; in the test on Trypanosoma cruzi, 1.98%; in [5], -0.232%. The Percent Effect in [6] is 17.8%; in the test listed under Homo sapiens it was 51.4%; in test [7], 9.68%; in test [8], 16.9%; in test [9] it was -15.7%.
Turning to `Cn1c(CC2CCS(=O)(=O)C2)nnc1SCCOc1cccc(Cl)c1` (stereo not given), the Percent Effect in [1] was -2.94%; in test [2], 10.8%; in test [3] it was -5.55%; in test [4], 20.9%; in the test with Trypanosoma cruzi it was 4.99%; in [5], 3.23%. Further, the Percent Effect in test [6] is 14.8%; in the test listed under Homo sapiens it was -7.24%; in test [7] it was 4.3%; in test [8], 16.1%; in [9] it was -10.4%.
Turning to `O=C(NCc1cc[nH]n1)NCC(c1ccccc1Cl)N1CCCC1` (stereo not given), the Percent Effect in [1] was -5.47%; in [2] it was 5.41%; in test [3], -5.47%; in test [4], 2.23%; in the test with Trypanosoma cruzi it was -2.25%; in test [5], 4.22%. The Percent Effect in test [6] was 13.1%; in the test filed under Homo sapiens, -4.64%; in test [7], 5.38%; in test [8] it was 13.6%; in [9], -1.7%.
